Measured values as given in PubChem BioAssay AID1159580 (chemical genetic matrix, 2015).
Values joined by “and” are separate entries in the source; they are usually repeats but may differ in a detail not shown here. Equal entries are not always repeated. Among all 5,500 compounds or so, about 2,000 (36%) were called active. Another 18% or so got no clear call; they are omitted. No stated cut-off is given here; in the data, active means normalized growth mostly below about 0.91 (no sharp cut-off); inconclusive means no clear call, values can overlap the other calls; inactive means mostly above about 0.92. The list shows a part of the results.

Assay: chemical genetic growth profiling, strain panel (AID 1159580);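 further: tested at 20 µM; growth read once vehicle control cultures reached saturation at 30 °C; 1 = growth at the plate median or of vehicle wells; lower values mean less growth of the strain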
Conditions: S. cerevisiae deletion strains, growth OD

Measured: normalized growth

Cn1c(=O)c2c(ncn2CCO)n(C)c1=O
inactive: locus YAL013W, strain DEP1, active compounds read low 1 | locus YAL021C, strain ccr4, active compounds read low 1.02 | locus YAL026C, strain drs2, active compounds read low 1.02 | locus YAL030W, strain snc1, active compounds read low 1.02 | locus YBL061C, strain skt5, active compounds read low 1.03 | locus YBR009C, strain hhf1, active compounds read low 1.02 | locus YBR021W, strain FUR4, active compounds read low 1.04 | locus YBR023C, strain chs3, active compounds read low 1.01 | locus YBR171W, strain sec66, active compounds read low 1.03 | locus YBR229C, strain ROT2, active compounds read low 1 | locus YBR231C, strain swc5, active compounds read low 1.02 | locus YBR279W, strain paf1, active compounds read low 1.02 | locus YCL011C, strain gbp2, active compounds read low 1.02 | locus YCL016C, strain dcc1, active compounds read low 1.01 | locus YCL029C, strain bik1, active compounds read low 1.02 | locus YCL061C, strain MRC1, active compounds read low 1.02 | locus YCL069W, strain vba3, active compounds read low 1.02 | locus YCR088W, strain abp1, active compounds read low 1.02 | locus YDL005C, strain med2, active compounds read low 1.02 | locus YDL035C, strain GPR1, active compounds read low 0.997 | locus YDL040C, strain nat1, active compounds read low 1.01 | locus YDL074C, strain BRE1, active compounds read low 1.04 | locus YDL101C, strain DUN1, active compounds read low 1.02 | locus YDL134C, strain PPH21, active compounds read low 1 | locus YDL185W, strain tfp1, active compounds read low 1 | locus YDL192W, strain arf1, active compounds read low 1.01 | locus YDR001C, strain nth1, active compounds read low 1.02 | locus YDR069C, strain doa4, active compounds read low 1.03 | locus YDR101C, strain arx1, active compounds read low 1.01 | locus YDR137W, strain rgp1, active compounds read low 1.04 | locus YDR150W, strain NUM1, active compounds read low 1 | locus YDR159W, strain sac3, active compounds read low 1.02 | locus YDR162C, strain NBP2, active compounds read low 1.01 | locus YDR195W, strain ref2 0.995 | locus YDR297W, strain sur2, active compounds read low 1 | locus YDR318W, strain mcm21, active compounds read low 1 | locus YDR334W, strain swr1, active compounds read low 1.02 | locus YDR335W, strain msn5, active compounds read low 1.02 | locus YDR388W, active compounds read low 0.998 | locus YDR392W, strain spt3, active compounds read low 1.03 | locus YDR502C, strain sam2, active compounds read low 0.978 | locus YEL003W, strain gim4, active compounds read low 1.02 | locus YEL037C, strain rad23, active compounds read low 1.05 | locus YEL061C, strain CIN8 (second series), active compounds read low 1.02 | locus YEL061C, strain CIN8, active compounds read low 1 | locus YER015W, strain faa2, active compounds read low 1.02 | locus YER016W, strain bim1, active compounds read low 1.01 | locus YER110C, active compounds read low 1.01 | locus YER111C, strain swi4, active compounds read low 1.03 | locus YER155C, strain BEM2 (second series), active compounds read low 1.04 | locus YER155C, strain BEM2, active compounds read low 1.01 | locus YER167W, strain BCK2, active compounds read low 0.979 | locus YFR010W, strain ubp6, active compounds read low 1.02 | locus YGL078C, strain dbp3, active compounds read low 0.994 | locus YGL086W, strain mad1, active compounds read low 0.986 | locus YGL167C, strain pmr1, active compounds read low 1.02 | locus YGL173C, strain kem1, active compounds read low 1.03 | locus YGL227W, strain vid30, active compounds read low 1 | locus YGL240W, strain doc1, active compounds read low 1.02 | locus YGL248W, strain PDE1, active compounds read low 1.01 | locus YGL253W, strain hxk2, active compounds read low 1.02 | locus YGR078C, strain PAC10, active compounds read low 1.02 | locus YGR135W, strain pre9, active compounds read low 0.971 | locus YGR229C, strain SMI1, active compounds read low 0.99 | locus YGR252W, strain gcn5, active compounds read low 0.912 | locus YHR013C, strain ard1, active compounds read low 1.04 | locus YHR027C, strain rpn1, active compounds read low 1 | locus YHR030C, strain SLT2, active compounds read low 0.999 and 0.984 | locus YHR079C, strain IRE1 (second series), active compounds read low 1.01 | locus YHR079C, strain IRE1, active compounds read low 0.974 | locus YHR094C, strain hxt1, active compounds read low 0.998 | locus YHR129C, strain ARP1, active compounds read low 1.02 | locus YHR142W, strain chs7, active compounds read low 1.02 | locus YHR200W, strain rpn10, active compounds read low 0.994 | locus YIL066C, strain RNR3, active compounds read low 1.01 | locus YIL073C, strain SPO22, active compounds read low 0.927 | locus YIL125W, strain kgd1, active compounds read low 0.988 | locus YIR030C, strain dcg1, active compounds read low 1.01 | locus YJL092W, strain hpr5, active compounds read low 1.02 | locus YJL095W, strain BCK1 (second series), active compounds read low 1 | locus YJL095W, strain BCK1, active compounds read low 1.04 and 0.969 | locus YJL115W, strain asf1, active compounds read low 1.02 | locus YJL129C, strain trk1, active compounds read low 1.04 | locus YJL134W, strain LCB3, active compounds read low 1.01 | locus YJL154C, strain vps35, active compounds read low 1.02 | locus YJL164C, strain tpk1, active compounds read low 1.02 | locus YJL166W, strain qcr8, active compounds read low 1.02 | locus YJL168C, strain set2, active compounds read low 1.01 | locus YJL187C, strain SWE1 (second series), active compounds read low 1.03 | locus YJL187C, strain SWE1, active compounds read low 1.01 | locus YJR043C, strain POL32, active compounds read low 1.03 | locus YJR066W, strain TOR1, active compounds read low 0.909
